Rows were chosen to be rich in hits. Some 7.6% of all compounds tested hit in one or more screens of this group.
NS3h inh CB – blocks HCV NS3 helicase binding to DNA | NS3h Cy5-dT15 DNA binding, fluorescence polarization | inhibition, % at 100 µM | hit rate 1.6% among 16,000 | AID 687043;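 active = inhibition above the average over every tested compound plus 3 SD, cut at about 40% in these data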
Cy5 interf NS3h – counter-screen for HCV NS3 helicase inhibitors: fluorescence interference | Cy5-dT15 DNA with NS3h; actives lie on both sides; signal over control mean, under 1 quenches | fluorescence interference ratio at 100 µM | hit rate 6% among 16,000;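 active = compound fluorescence over control fluorescence at most 0.8, a quencher, or at least a set upper limit, an enhancer; inactive = ratio between 0.8 and the set upper limit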
HCV NS3h conf – hepatitis C NS3 helicase inhibition, confirmation; shares compounds with NS3h inh CB; inhibition, % at 100 µM; hit rate 20% among 240; NS3h binding to Cy5-dT15 DNA, fluorescence polarization;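 active = percent inhibition of 50% or more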
SSB FP counter – counter-screen for HCV NS3 helicase inhibitors: E. coli SSB binding; shares compounds with NS3h inh CB; E. coli SSB binding Cy5-dT15, fluorescence polarization; inhibition, % at 100 µM; hit rate 40% among 240; AID 720486;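 active = inhibition of at least 50%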;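 also: displacers lower Cy5 polarization so higher inhibition means more SSB displaced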
Target sequence (P0AGE0 whole entry, looked up): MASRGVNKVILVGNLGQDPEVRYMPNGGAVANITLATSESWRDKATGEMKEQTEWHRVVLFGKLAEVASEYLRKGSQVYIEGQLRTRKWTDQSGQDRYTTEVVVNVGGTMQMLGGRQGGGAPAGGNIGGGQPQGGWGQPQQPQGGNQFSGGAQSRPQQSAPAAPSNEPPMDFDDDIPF
Cy5 SSB fluor CB – Cy5 fluorescence interference in NS3h counter-screen | shares compounds with NS3h inh CB | Cy5-dT15/E. coli SSB fluorescence interference; actives lie on both sides | fluorescence interference ratio at 100 µM | hit rate 8% among 240 | AID 720487;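 active = fluorescence interference ratio at or above 1.2, signal boosting, or at or below 0.8, signal quenching; inactive = ratio between 0.8 and 1.2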;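 also: ratio of compound well signal to mean negative control signal so 1 means no effect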
Cy5 interf conf – confirmation counter-screen for HCV NS3 helicase inhibitors: fluorescence interference; Cy5-dT15 DNA/NS3h fluorescence interference counterscreen; shares compounds with NS3h inh CB; hit rate 44% among 240; fluorescence interference ratio at 100 µM, hits read low;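 active = fluorescence interference ratio at or below 0.8 quencher or at or above a set limitenhancer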;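 also: ratio of compound fluorescence to mean of negative controls so 1 means no interference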
* = called active by the depositor; . = no result shown; + = active, no number.

SMILES	NS3h inh CB	Cy5 interf NS3h	HCV NS3h conf	SSB FP counter	Cy5 SSB fluor CB	Cy5 interf conf
O=C(NC(=S)N1CCCCCC1)c1cccnc1	5	1	.	.	.	.
CC(=O)c1ccc(N2C(=O)c3ccccc3C2=O)cc1	8	1	.	.	.	.
Cc1ccc2cc(C3CC(c4ccc(Br)cc4)=NN3C(=O)CCC(=O)O)c(=O)[nH]c2c1 (configuration not stated)	12	1	.	.	.	.
O=C(COc1cccc2ccccc12)NCC1CCCO1 (configuration not stated)	10	0.77*	.	.	.	.
CCCN(CCC)C(=O)c1ccccc1NC(=O)c1ccccc1Cl	-12	1	.	.	.	.
N/C(Cc1cccc2ccccc12)=N/OC(=O)c1ccco1	17	1.1	.	.	.	.
O=C(/C=C/c1ccccc1Cl)Nc1cccc(F)c1	2	1.1	.	.	.	.
COc1ccc(C(=O)c2coc3ccc(O)cc23)cc1	16	1	.	.	.	.
NC1=NN(c2ccc(N)cc2)CC1	+	0.076*	90*	100*	0*	0.072*
O=C(O)c1ccccc1-c1ccccc1/C=N\O	3	1.1	.	.	.	.
CCOC(=O)C1=C(CC)NC2=C(C(=O)CC(C)(C)C2)C1c1ccc(Cl)cc1Cl (configuration not stated)	-3	0.85	.	.	.	.
CCOc1cc(C(=S)N2CCOCC2)cc(Br)c1O	21	0.72*	.	.	.	.
O=C(NC(=S)N1CCOCC1)c1ccccc1	110*	0.4*	0	-7	0.98	0.97
CCCC(C)NC(=O)c1ccc(Cl)cc1Cl (configuration not stated)	-1	1	.	.	.	.
Cc1ccc(C)n1-c1ccc(CC(=O)O)cc1	85*	1.1	67*	96*	0.94	0.84
Nc1nc2n(n1)C(c1ccccc1)C=C(c1ccccc1)N2 (configuration not stated)	-2	1.1	.	.	.	.
O=C(/C=C/c1ccccc1)NC(=S)Nc1cc(Cl)ccc1Cl	-5	1.1	.	.	.	.
CC(=O)NC(C(Cl)(Cl)Cl)S(=O)(=O)c1ccccc1 (configuration not stated)	2	1.1	.	.	.	.
CN1C=C(C(F)(F)F)C=C/C1=C(/C#N)c1nc2ccccc2s1	40	1.1	0	9	0.9	0.71*
O=C1NC(=S)N(c2ccc(Cl)cc2)C(=O)/C1=C/c1ccc(N2CCOCC2)o1	-1	0.98	.	.	.	.
CCOc1cc(/C=C(\C#N)c2nn(CCO)c(N)c2C#N)cc(Br)c1OC	-18	0.99	.	.	.	.
O=C1C(=Cc2ccccc2Br)C(=O)c2ccccc21	74*	0.91	51*	11	0.98	0.97
O=C1NC(=O)N(c2ccc(Cl)cc2)C(=O)/C1=C\c1ccc(-c2ccc([N+](=O)[O-])cc2)o1	8	1	.	.	.	.
